From PubChem
DT40 TDP1 CPT = growth inhibition of DT40 Tdp1-/-;hTDP1 cells with camptothecin (screen for TDP1 inhibitors). Potency, µM (doses to about 46.2 µM), for inactives: at the highest dose activity change, negative = growth inhibition, actives largely listed as inhibitors. AID 686979. 12% of 420,000 active. chicken DT40 Tdp1-/-;hTDP1 cells + 20 nM CPT, ATP luminescence, 48 h; further: potency means the concentration at half of the fitted maximal effect; nearly all actives have a fitted effect of over 55% in size
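Chicken DT40 Tdp1-/- cells complemented with human TDP1, 400 cells/well, exposed to compounds plus 20 nM camptothecin for at least 48 h at 37 C; viability read as ATP content by CellTiter-Glo luminescence.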
HT1080-NT tox = kills 2HG-producing HT-1080-NT fibrosarcoma cells; HT-1080-NT fibrosarcoma viability, CellTiter-Glo ATP luminescence, 48 h; Potency, µM (top dose mostly 46.1 µM), for the others: top-dose activity, negative = less viability, hits mostly cytotoxic; 1.6% of 360,000 active; AID 686970;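 further: NT is the 2HG producing partner of a matched IDH1 knockdown line; potency means the concentration at half of the fitted maximal effect; 0% = DMSO-treated cells and -100% = media-only wells without cells; nearly all actives have a fitted effect of over 55% in size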
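Viability by CellTiter-Glo luminescence after 48 h compound exposure at 37C of HT-1080-NT cells (750/well, RPMI, 5% FBS). % activity scaled between DMSO wells and medium-only wells, then curve-fitted and categorized by curve class.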
IL1B secr inh = inflammasome signaling inhibition, IL-1 beta readout; THP-1 LPS/ATP IL-1B secretion, AlphaLISA, 16 h; stronger effect = lower value; activity change, % at 57.5 µM; 4.7% of 360,000 active; AID 743279; in the data active means activity change below about -50%; inconclusive means mostly about -30% to -49%
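Secreted IL-1B measured by AlphaLISA bead assay after 16 h compound exposure of THP-1 cells; compounds (final up to 57.5 uM) added 1 h before LPS (250 ng/mL) and ATP (1.25 mM) stimulation; lower signal means less secretion.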
TDP1 cell noCPT = qHTS for Inhibitors of human tyrosyl-DNA phosphodiesterase 1 (TDP1): qHTS in cells in absence of CPT; DT40 Tdp1-/- hTDP1 cells, no CPT, ATP luminescence, 48 h; Potency, µM (highest dose often 46.2 µM), for the others: at the top dose activity change, negative = growth inhibition, actives largely listed as inhibitors; 15% of 420,000 active; AID 686978, 2013; further: potency means the concentration at half of the fitted maximal effect; nearly all actives have a fitted effect of over 55% in size
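Growth of hTDP1-complemented DT40 Tdp1-knockout cells is measured by ATP luminescence after at least 48 hr compound exposure at 37 °C, with DMSO substituting for the 20 nM CPT used in the parallel screen.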
HT1080 IDH1KD tx = HT-1080 IDH1 knockdown cell toxicity (counter line). 2% of 360,000 active. Potency, µM (highest dose often 46.1 µM), inactives show top-dose activity, negative = toxicity, actives largely listed as cytotoxic. HT-1080 IDH1 knockdown viability, ATP luminescence, 48 h;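 further: potency means the concentration at half of the fitted maximal effect; 0% = DMSO wells and -100% = cell-free medium wells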
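Cytotoxicity counter-line: IDH1KD HT-1080, 48 h, CellTiter-Glo. Curves classed by r2, magnitude and activity.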
* hit, by the source's call; u = inconclusive; x = not tested or not shown; [ ] = dose if it differs, or a comment. An excerpt weighted towards active compounds, which were near 19% of everything screened. Unless noted, the call rests on the fitted dose curve; in most records, active means well fitted curve in the direction sought with a large enough effect; inconclusive means small, poorly fitted or top-dose-only effect, or another doubt; inactive means no such curve, though single readings can be large; an effect the other way counts as inactive or inconclusive. Unless noted, on the % scale 0 is the no-effect control and ±100 the full control effect.

SMILES	DT40 TDP1 CPT	HT1080-NT tox	IL1B secr inh	TDP1 cell noCPT	HT1080 IDH1KD tx
COc1cccc(-c2cnc(C(O)c3cc(C)ccc3C)[nH]2)c1 (stereo not given)	u	17%	u	-28%	10%
CC(OC(=O)c1ccccc1Br)C(=O)Nc1nc(-c2cccc([N+](=O)[O-])c2)cs1 (stereo not given)	u	11%	-23	u	u
CCc1ccccc1Oc1nc(NCCOC)nc2cc(-c3ccccc3)sc12	u	-3%	-25	u	4%
O=c1cc(N2CCCCC2)c(-c2ccccc2)nn1Cc1ccc(Cl)cc1	u	3%	-27	u	13%
O[C@@H](c1ccccc1)C1CCN(CCc2ccccc2)CC1	-9%	x	x	-23%	x
CCOc1ccccc1NC(=O)Cn1c(=O)ccc2cc(S(=O)(=O)N3CCC(C)CC3)ccc21	u	x	x	26µM*	x
CC(=O)Nc1ccc(S(=O)(=O)NCC(=O)N2CCN(S(=O)(=O)c3cccs3)CC2)cc1	4%	-8%	-30	1%	-15%
Cc1ccc(O)c(N=Nc2ccccc2)n1	2.9µM*	u	-25	16µM*	-7%
CCCCCCn1cc(CN2CC(N3CCN(Cc4ccccc4F)CC3)CS2(=O)=O)nn1 (stereo not given)	-30%	-6%	-1	u	0%
C[C@@H]1CCCCCCCCC(=O)OCCN[C@H](C)CCCCCCCCC(=O)OCCN[C@H](C)CCCCCCCCC(=O)OCCN1	13µM*	-26%	-59*	21µM*	-24%
COC1CCCCC1Nc1cccc(SC)c1 (stereo not given)	u	2%	44	-19%	-3%
COc1cccc(-c2cc(C(=O)Nc3c(C)nn(Cc4ccccc4Cl)c3C)no2)c1	9.2µM*	x	x	13µM*	x
O=C(Cc1c[nH]c2ccccc12)Nc1nc2ccccc2[nH]1	-13%	-16%	4	-18%	-10%
COc1ccc(C2N=C(Nc3nc4ccccc4o3)NC3=C2C(=O)CC(C)(C)C3)cc1 (stereo not given)	6.3µM*	x	x	6.3µM*	x
CCCCCCNC(=O)CCCCCNS(=O)(=O)c1ccc(Br)cc1	-23%	-23%	19	u	-15%
N#Cc1c(C#N)c(-c2ccccc2)n(-c2ccccc2)c1N	15µM*	-24%	-15	12µM*	-21%
COc1cc(NCCC(=O)c2cccs2)c(OC)cc1Cl	3.7µM*	-7%	-9	4.6µM*	-11%
CCC1CN(C(=O)N2CCC(C(=O)Nc3cc(C)ccc3C)CC2)c2ccccc2O1 (stereo not given)	13µM*	x	x	13µM*	x
COc1ccc2oc(=N)c(C(=O)Nc3cccc(C)c3C)cc2c1	-5%	23%	-20	-2%	17%
NC(CCc1ccccc1)c1csc(Nc2ccccn2)n1 (stereo not given)	u	u	u	u	16µM*
CCOC(=O)c1[nH]c(C)c(C(=O)Nc2ccc(C)c(Cl)c2)c1C	16µM*	0%[9.24 µM]	0	u	13µM*
COc1ccc(NC(=O)CN2C(=O)CCn3nc(-c4cccn4C)cc32)cc1	2%	x	x	8%	x
Cc1cc(=O)[nH]c(SCc2ccc(Cl)cc2Cl)n1	-19%	-8%	23	23µM*	-6%
O=C(CCc1nc2ccccc2c(=O)[nH]1)NCCN1C(=O)S/C(=C\c2ccc(OC(F)F)cc2)C1=O	u	-17%	8	18µM*	u
COc1cccc(/C=N/NC(=O)c2cc3cc([N+](=O)[O-])ccc3s2)c1O	0.92µM*	4.1µM*	77	0.46µM*	2.9µM*
COc1cc(CN2C[C@@H](CO)O[C@@H](n3cnc4c(NCC(C)C)ncnc43)C2)cc(OC)c1OC	-1%	3%	13	2%	0%
Oc1ccc2ccccc2c1C=Nc1ccccc1-c1nc2ccccc2[nH]1	u	u	38	16µM*	-15%
